Rows were chosen to be rich in hits. Some 27% of all compounds tested hit in one or more screens of this group.
CYP2C19 inhib = blocks human cytochrome P450 2C19; P33261; CYP2C19 Supersomes, luciferin-H EGE luminescence, 30 min; inhibition, % at 5 µM; hit rate 21% among 96,000; AID 778;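 active = CYP2C19 inhibition above a set limit at 5 µM in the primary screen, cut at about 50% in these data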
Target sequence (P33261 whole entry, looked up): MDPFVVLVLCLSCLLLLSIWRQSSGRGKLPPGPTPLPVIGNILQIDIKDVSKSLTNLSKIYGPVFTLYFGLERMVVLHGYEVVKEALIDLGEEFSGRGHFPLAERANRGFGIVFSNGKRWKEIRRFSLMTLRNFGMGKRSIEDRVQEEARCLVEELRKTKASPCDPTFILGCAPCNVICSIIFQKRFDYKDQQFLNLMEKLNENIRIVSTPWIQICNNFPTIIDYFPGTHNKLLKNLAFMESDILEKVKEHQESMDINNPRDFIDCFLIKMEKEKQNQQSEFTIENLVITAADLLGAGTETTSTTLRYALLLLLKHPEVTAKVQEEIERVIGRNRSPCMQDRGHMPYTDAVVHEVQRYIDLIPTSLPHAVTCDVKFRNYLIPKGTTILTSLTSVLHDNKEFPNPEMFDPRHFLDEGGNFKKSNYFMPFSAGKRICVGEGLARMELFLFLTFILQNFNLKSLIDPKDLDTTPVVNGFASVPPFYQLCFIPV
CYP2C19 act = cytochrome P450 2C19 (human) activation | 96,000 tested, under 10 active | recombinant CYP2C19, luciferin-H EGE luminescence; active compounds read high; 0 = fully inhibited enzyme, 1 = untreated enzyme | activation factor at 5 µM;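 active = activation factor of at least 2 at 5 µM in the primary screen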
CYP2C9 inh = inhibitors of human CYP2C9. P11712. CYP2C9 Supersomes, luciferin-H conversion, luminescence. inhibition, % at 5 µM. hit rate 20% among 96,000. AID 777;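 active = blocking of liver enzyme CYP2C9 beyond about 50% at 5 µM, limit read from the data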
CYP2C9 activ = activators of human CYP2C9. P11712. recombinant CYP2C9, luciferin-H conversion, luminescence; active compounds read high; factor 1 = untreated enzyme, 0 = blocked. activation factor at 5 µM. hit rate 1.4% among 96,000;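 active = activation factor of 2 or more for CYP2C9 at a 5 µM dose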
Cav32 inh = blocks human Cav3.2 T-type calcium channel. O95180. Cav3.2-expressing cells, Fluo-4 calcium fluorescence FDSS; active compounds read low. B-score at 10 µM. hit rate 4% among 100,000. AID 449739;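 active = single-dose well whose peak fluorescence ratio is a statistical outlier from its plate by either plate-standardised score or position-corrected B-score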
Each line names hits and unclear results; the compound was inactive in the other large screens.

S=c1nc(-c2ccccc2)n(CCCn2ccnc2)c2c1CCCC2	none (no result: Cav32 inh)
Cc1cn(C2CC3OCC3O2)c(=O)[nH]c1=O (configuration not stated)	none
Cc1cc(C)nc(SCc2nnc(SCC(=O)N3CCCc4ccccc43)n2C)n1	none
O=S(=O)(c1cccs1)N1CCCc2ccccc21	CYP2C19 inhib 85, CYP2C9 activ 2.1
COc1ccc(CCNC(=O)C2CCN(Cc3nc(-c4ccccc4C)oc3C)CC2)cc1OC	none
CSc1cc(-c2ccc(Cl)cc2)n(Cc2ccccc2)c(=O)c1C#N	none
COc1ccccc1CNC(=O)C1CCN(S(=O)(=O)c2c(C)noc2C)CC1	CYP2C9 activ 2
COc1cc(C#N)ccc1OCC(=O)c1ccc2c(c1)OCCO2	CYP2C19 inhib 62
CCCCNC(=O)c1onc(CSc2cccc(C)c2)c1C(=O)O	CYP2C9 inh 75.9
COCCNC(=O)C(c1ccncc1)N(C(=O)Cn1nnc2ccccc21)c1ccc(OC)cc1 (configuration not stated)	none
Cn1c(=O)c2c(nc(N3CCN(Cc4ccccc4)CC3)n2CCSc2ncccn2)n(C)c1=O	none (no result: Cav32 inh)
COc1ccc2nc(NCCO)[nH]c2c1	none
CC1(C)C(=O)OC(c2cccs2)C2(CCCCC2)C1=O (configuration not stated)	none
Cc1ccsc1-c1nc(CSCC(=O)N2CCN(c3ccccc3)CC2)c(C)o1	CYP2C19 inhib 63 (no result: Cav32 inh)
COc1ccc(CCNC(=O)COc2ccc(S(=O)(=O)NC(C)C)cc2Cl)cc1OC	CYP2C19 inhib 64.9, CYP2C9 inh 86.0
COc1ccc(C(=O)NCCc2c[nH]c3ccccc23)cc1S(=O)(=O)N1CCOCC1	CYP2C9 inh 60.6
Cc1cccc(N2CCN(C(=O)COc3cc(=O)n(C)c4ccccc34)CC2)c1C	CYP2C19 inhib 51.3
COc1ccc(C2(CCN)CC(C)N(C)CC2C)cc1 (configuration not stated)	none
O=C(c1cc(-c2ccc(Cl)cc2Cl)on1)N1CCN(C(=O)c2ccco2)CC1	CYP2C19 inhib 58
O=C(c1ccccc1Sc1cccc2ccccc12)N1CCOCC1	none (no result: CYP2C19 inhib, CYP2C19 act, CYP2C9 inh, CYP2C9 activ)
CN1CCN(c2ccccc2NC(=O)c2ccc(OCc3ccccc3)cc2)CC1	none
Cc1nn(C(=O)c2cccnc2)c(C)c1Sc1ccc(Br)cc1	CYP2C19 inhib 70
COc1cc2c3nnc(-c4ccc(F)cc4)c-3cn(Cc3cccc(C)c3)c2cc1OC	Cav32 inh -3.6
O=C(O)c1ccnc(C(=O)O)c1	none
O=C1C=C(NC2CC2)C2(CCCCC2)O1	none
COc1cccc(Cn2c(-c3nonc3N)nc3ccccc32)c1	none
CCOC(=O)C1CCCN(Cc2c(Cl)cccc2Cl)C1 (configuration not stated)	none
Cc1c(S(=O)(=O)N2CCc3ccccc3C2)c(=O)n(C)c(=O)n1C	none
CC(C)CCNC(=O)C(c1cccnc1)N(Cc1ccccc1)C(=O)Cn1nnc2ccccc21 (configuration not stated)	none (no result: CYP2C19 inhib, CYP2C19 act, CYP2C9 inh, CYP2C9 activ)
COC(=O)c1ccccc1NC(=S)NC(=O)c1cccc2ccccc12	none
O=C(C1CCCN(S(=O)(=O)c2cccc3cccnc23)C1)N1CCN(c2ccc(F)cc2)CC1 (configuration not stated)	CYP2C19 inhib 61.1
CCOC(=O)c1sc(NC(=O)CSc2nnnn2-c2ccccc2)c(C(=O)OCC)c1C	none
CCOC(=O)c1[nH]c2ccc(OC)cc2c1NC(=O)c1ccc2c(c1)OCO2	CYP2C19 inhib 62
Cc1ccc(CC2(O)CC(C)N(C)CC2C)c(C)c1 (configuration not stated)	none
CC(=O)n1nc(-c2cccc(C)c2)nc1SCC(=O)Nc1ccccc1	CYP2C19 inhib 55, CYP2C9 inh 61
CCC1CCCCN1C(=O)c1nn2cccnc2c1Cl (configuration not stated)	none
CCN(CC)CCNc1nc(-c2ccccc2)nnc1C(F)(F)F	none
CCS(=O)(=O)N1CCN(C(=O)c2cccc(OC)c2)CC1	none
COC(=O)c1ccc(NC(=O)CN(Cc2ccc(Cl)cc2)S(C)(=O)=O)cc1	CYP2C19 inhib 95, CYP2C9 inh 82
CCOC(=O)c1cccc(NC(=O)Cn2c(CC(=O)NC)nc3ccccc32)c1	CYP2C9 inh 70.7
COC(=O)CSc1nc(C)c(Oc2ccccc2)c(=O)[nH]1	CYP2C19 inhib 64
CC(C)CC(=O)Nc1ccc(C(=O)COc2ccc(-c3nnco3)cc2)cc1	CYP2C19 inhib 72, CYP2C9 inh 93
COc1ccc(OC)c(C2C(C(N)=O)=C(C)Nc3nc(CCCO)nn32)c1 (configuration not stated)	none
COC(=O)c1cccc(Nc2nc3ccccc3nc2C)c1	none
Cn1nc(CC(=O)Nc2ccc3c(c2)OCCO3)c2ccccc2c1=O	none (no result: Cav32 inh)
Cc1ccc(Cn2nnc3c(=O)[nH]c(C4CCN(C(=O)Cc5cccs5)CC4)nc32)cc1	CYP2C9 inh 89.1
COc1ccc(CCNC(=S)Nc2cccc(C)c2)cc1	CYP2C19 inhib 64.7
C=CCn1c(C)cc(C(=O)CSc2nc3ccccc3c(=O)[nH]2)c1C	none
CCCCN(CC)CCCNC(=O)c1cc2c(=O)n(C)c3ccccc3c2n1C	none (no result: CYP2C19 inhib, CYP2C19 act, CYP2C9 inh, CYP2C9 activ)
CCOC(=O)c1cc(C)n(-c2ccc(OC)c(OC)c2)c1C	CYP2C19 inhib 87.5, CYP2C9 inh 63.4
CCOC(=O)NC(=O)CSc1nnnn1-c1ccc(Cl)cc1	none (no result: CYP2C19 inhib, CYP2C19 act, CYP2C9 inh, CYP2C9 activ)
O=C(CCn1c(=O)[nH]c2ccsc2c1=O)Nc1ccc(F)c(F)c1	CYP2C9 inh 55
COc1cc(Cl)c(C)cc1NC(=O)COC(=O)c1cnc(C)cn1	CYP2C19 inhib 57
CS(=O)(=O)Nc1ccc2c3c(cccc13)CC2	CYP2C9 activ 2.5
CC(=O)Nc1ccc2nc(C3CCCCC3)[nH]c2c1	none
COCCNC(=O)C(c1ccco1)N(C(=O)Cn1nnc2ccccc21)c1ccc(C)cc1C (configuration not stated)	none
CC(C)(C)NS(=O)(=O)c1ccc(CCC(=O)Nc2cc(Cl)ccc2Oc2ccccc2)cc1	CYP2C19 inhib 73, CYP2C9 inh 90, Cav32 inh -5.3
CCN(CC)S(=O)(=O)c1ccc(N=Nc2c(C)[nH]n(C(N)=S)c2=O)cc1	none (no result: CYP2C19 inhib, CYP2C19 act, CYP2C9 inh, CYP2C9 activ)
N#C/C(=C\c1cn(Cc2ccccc2C#N)c2ccccc12)C(=O)NCc1cccs1	CYP2C9 inh 60 (no result: Cav32 inh)
Cc1cc(O)c2c(-c3ccccc3)cc(=O)oc2c1	CYP2C19 inhib 52.4, CYP2C9 inh 75.6
COc1ccccc1C(=O)N1CCCC1(C#N)c1ccccc1 (configuration not stated)	CYP2C9 inh 90
C[C@H]1CC[C@]2(O[C@@H](CCO)C[C@H](O)[C@H]2O)O1	none (no result: CYP2C19 inhib, CYP2C19 act, CYP2C9 inh, CYP2C9 activ)
S=c1[nH]nc(-c2cccnc2)o1	none
O=C(COc1ccc(S(=O)(=O)N2CCCCC2)cc1)NCc1cccnc1	CYP2C9 inh 59.8
COc1cccc2cc(C(=O)N3C(C)CCCC3C)c(=O)oc12 (configuration not stated)	none (no result: CYP2C19 inhib, CYP2C19 act, CYP2C9 inh, CYP2C9 activ)
COCCNC(=O)CN(c1cc(Cl)ccc1OC)S(C)(=O)=O	none
COC(=O)[C@H]1C[C@@H]1[C@H](NC(=O)c1cccnc1)c1ccccc1	none (no result: CYP2C19 inhib, CYP2C19 act, CYP2C9 inh, CYP2C9 activ)
CC(C)(C)C(=O)Nc1ccc(-c2cn3ccsc3n2)cc1	none (no result: Cav32 inh)
CCn1c(COc2ccccc2C)nnc1SCC(=O)CC(=O)Nc1ccccc1	CYP2C9 inh 55, Cav32 inh -5
